# Pf apPOL block – Pf-apPOL DNA polymerase inhibition; Recombinant Pf-apPOL, molecular beacon fluorescence, 1.5 h; inhibition, % at 10 µM; 210,000 tested, 0.25% active; AID 1794808
# mHTT CaM bind – inhibitors of human mutant huntingtin-calmodulin interaction. P42858. AlphaScreen His-mHTT/GST-CaM binding, luminescence. inhibition, % at 15 µM. 190,000 tested, 3.6% active;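 also: 0% = both proteins with DMSO and 100% = one protein alone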
# * hit, by the source's call; i = inactive; / = not tested or not shown. The full list was thinned out, with hits kept by preference. Rule as the data show it: active = inhibition above about 50%; inactive = the rest.
SMILES,Pf apPOL block,mHTT CaM bind
CC1CCCN(C(=O)c2ccccc2Br)C1 (stereo unspecified),5,-8
O=c1[nH]c2ccccc2c(=O)n1Cc1ccccc1,-7,-4
Cc1nn(S(=O)(=O)c2cccc([N+](=O)[O-])c2)c(C)c1Br,4,6
CCCC(=O)Nc1ccccc1NC(=O)Cc1ccccc1[N+](=O)[O-],2,-3
Cn1nc(C(=O)NCc2ccccc2)c2c1CCN(C(=O)c1ccc(C#N)cc1)C2,-2,21
Cc1cccc(NC(=O)C2CCCCN2S(=O)(=O)c2cccs2)n1 (stereo unspecified),-2,-7
CCNC(=O)C1CCN(c2cnn(Cc3ccccc3)c(=O)c2)CC1,-6,11
Cc1cccc(CNC(=O)C2CCCN(c3ccc(N4CCOCC4)nn3)C2)c1 (stereo unspecified),-4,-5
Cc1cccc(N2CCN(C(=O)c3ccc4c(c3)NC(=O)c3ccccc3S4)CC2C)c1 (stereo unspecified),-10,100*
COC(=O)[C@H](CC(C)C)N(CCc1cn(Cc2ccc(C)cc2)nn1)S(=O)(=O)c1ccc(F)cc1Br,2,72*
O=C(c1ccc(SCc2cccnc2)c([N+](=O)[O-])c1)N1CCCC1,-7,4
COc1ccc(-c2cc(O)cc3sc(=O)oc23)cc1,2,74*
Cc1ccc(C)c(CNc2ccc3[nH]ncc3c2)c1,0,75*
COc1cc(Br)c(S(=O)(=O)N2CCN(c3ccc(C)c(C)c3)CC2)cc1OC,1,53*
Cc1ccc(NC(=O)c2csc(-c3ccc(C)n3C)n2)cc1,-6,60*
CN(CC(=O)NCCc1ccccc1)S(=O)(=O)c1ccc2[nH]c3c(c2c1)CCCC3,-4,33
COc1cccc(C2=N/C(=C\c3cccc(Br)c3)C(=O)O2)c1,-1,8
COc1cc(/C=C2\NC(=O)N(Cc3ccc(Cl)cc3)C2=O)ccc1O,2,4
COc1ccc([N+](=O)[O-])cc1C1Oc2ccccc2C2CC(c3cccs3)=NN21 (stereo unspecified),0,28
CCN1C(=O)c2cccc3c(NC(=O)COc4ccc(Cl)cc4)ccc1c23,-6,52*
CCOc1nc(OCC)nc(N2CCN(c3ccc(OC)cc3)CC2)n1,-10,24
C=CCc1c(C)[nH]c(=O)c(C#N)c1C,-4,/
CCNC(=O)Nc1ccc(-c2nc3ccccc3[nH]2)cc1,-14,-6
CC(C)CC(=O)N1CCCC1c1nc2cc(-c3ccc(N(C)C)cc3)ccc2o1 (stereo unspecified),-7,87*
Cc1ccnc(NC(=O)CSc2nc(C)cc(C)n2)c1,-1,-2
SMILES,Pf apPOL block,mHTT CaM bind
Cc1ccc(C=CC(=O)c2ccc(O)cc2)cc1,-16,18
CCOc1ccccc1C(=O)N1CCC2(CC1)NC(=O)N(Cc1ccc(Cl)cc1)C2=O,-2,55*
O=C(C=Cc1ccc([N+](=O)[O-])cc1)c1cc2ccccc2oc1=O,1,2
Cc1csc(=Nc2ccccc2)n1CC(O)c1ccc([N+](=O)[O-])cc1 (stereo unspecified),3,83*
CCc1ccc(CNC(=O)CC2CCN(C(=O)c3[nH]c(C)c(C)c3C)CC2)cc1,3,16
Oc1ccc(C2Oc3ccccc3C3CC(c4cccs4)=NN32)c(O)c1 (stereo unspecified),9,64*
O[C@H]1CN(CC2CCCCC2)[C@@H](c2ccccc2)C[C@@H]1n1cc(C2CC2)nn1,-1,70*
COc1ccc(C)cc1NCc1ccc(SC)cc1,-4,59*
O=C(NCc1cccnc1)C1CCN(c2ccccc2Cl)C1=O (stereo unspecified),1,2
Cc1cccc(NS(=O)(=O)c2cn(C)c3ncccc23)c1,88*,59*
N=C1C(c2nc3ccccc3s2)=C(O)CN1CCN1CCOCC1,10,3
C#CCN1C(=O)S/C(=C\c2cn(CC(=O)N3CCOCC3)c3ccccc23)C1=O,-3,75*
NC(N)=Nc1nc(-c2ccccc2)c(-c2ccccc2)s1,0,100*
Cc1ccc(CN2C(=O)NC3(CCN(C(=O)Cc4ccc(Cl)cc4)CC3)C2=O)cc1,-15,1
c1ccc(-c2n[nH]c(C3CCN(Cc4ccncc4)CC3)n2)cc1,5,25
O=C1CC2c3ccccc3C1C1C(=O)N(c3ncn[nH]3)C(=O)C21 (stereo unspecified),-3,-6
CSc1ccc(N2CC(c3nnc(NC(=O)Cc4cccs4)o3)CC2=O)cc1 (stereo unspecified),-3,14
CCC1(CC)OC(c2cccc([N+](=O)[O-])c2)Nc2ccccc21 (stereo unspecified),5,28
Cc1cccnc1NC(=O)C(C)Oc1cccc(Cl)c1 (stereo unspecified),5,0
COc1ccc(-c2cc3n(n2)CCCN(S(=O)(=O)c2cccc4cccnc24)C3)cc1,-5,0
CCOc1ccc(N2CC(c3nnc(NC(=O)c4cccc(Cl)c4)o3)CC2=O)cc1 (stereo unspecified),-2,77*
O=C(Nc1ccc(F)cc1)C1CC(=O)N(CCc2c[nH]c3ccc(F)cc23)C1 (stereo unspecified),0,-1
Cc1c(CCOC(=O)C23CC4CC(CC(C)(C4)C2)C3)sc[n+]1CC(=O)c1ccccc1,-1,99*
COc1ccc(CC(=O)NC2C3CC4CC(C3)CC2C4)cc1OC (stereo unspecified),-3,5
COc1ccc(NC(=O)N2CCc3[nH]cnc3C2c2ccccn2)cc1OC (stereo unspecified),-7,91*
SMILES,Pf apPOL block,mHTT CaM bind
COCCNC(=O)c1c(NC(=O)c2ccccc2OC)sc2c1CCCC2,-5,-12
CC1(C)OC(=O)C(=Cc2ccc(-c3ccccc3[N+](=O)[O-])o2)C(=O)O1,5,1
CCCCCC(=O)N(CN1C(=O)c2ccccc2C1=O)c1cccc(C(=O)O)c1,0,6
Cc1ccc(C(=O)N2CCCCC2CCN(C)C)s1 (stereo unspecified),-2,-1
CCc1nc(-c2c(C)cc(C)nc2NC(=O)c2cccc(C)c2)no1,-3,-3
O=C(OCc1cn([C@H]2C[C@H](c3ccccc3)N(CC3CCCCC3)C[C@@H]2O)nn1)c1ccccc1,-1,-4
Cc1ccc(N=Cc2cc([N+](=O)[O-])ccc2O)c(Br)c1,-3,4
COc1ccc(N2COc3ccc(OC)cc3C2)cc1,-2,53*
O=C(Nc1ccc(Cl)c(Cl)c1)Nc1ccccc1C(=O)N1CCOCC1,-10,5
N#CC1=C(N)Oc2cc(N)ccc2C1c1cc(Br)cs1 (stereo unspecified),-2,13
COc1ccc(C2CC(=O)C=C(Nc3ccc(CC(=O)O)cc3)C2)cc1 (stereo unspecified),-4,6
CCN(CCCNC(=O)c1cn(C)c(=O)c2c1c1ccccc1n2C)c1cccc(C)c1,-2,-1
O=C1OC(c2ccc(Cl)cc2)=N/C1=C\C=C\c1ccco1,4,68*
CCCN1CCc2nc(N3CCN(c4ccccc4F)CC3)ncc2C1,-4,15
COc1ccc(Cl)cc1NC(=O)C1(c2cccs2)CCCC1,-5,-54
O=C(NCCc1cccs1)c1cc2n(n1)CCCN(Cc1ccc(Cl)cc1)C2=O,0,14
Cn1c(=O)c2c(nc(NCCC(c3ccccc3)c3ccccc3)n2CC(=O)O)n(C)c1=O,3,4
